# This excerpt belongs to a sample that is enriched for the strongest signals.
# Experiments:
# Assay in all cases: glycan array binding signal (z-score within array); higher = stronger binding
# Conditions in all cases: glycan notation: IUPAC condensed, linker removed
# [1] = target: Fuc(a1-2)Gal(b1-3)GalNAc(b1-3)Gal
# Method in brief: (§1)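 Arrays were curated from the Consortium for Functional Glycomics database, 3228 in total, and kept only where the protein sequence was available. Binding is expressed as a within-array Z-score. This score was averaged across arrays of the same protein sequence at different concentrations or buffers and across linkers, and negative values can be read as non-binding.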
# [2] = target: Fuc(a1-2)Gal(b1-3)GalNAc(b1-3)Gal(a1-4)Gal(b1-4)Glc
# Method in brief: as §1
# [3] = target: Fuc(a1-2)Gal(b1-3)GlcNAc
# Method in brief: as §1
# [4] = target: Fuc(a1-2)[Gal(a1-3)]Gal(b1-3)GalNAc(b1-3)Gal(a1-4)Gal(b1-4)Glc
# Method in brief: as §1
# [5] = target: Fuc(a1-2)[Gal(a1-3)]Gal(b1-3)GlcNAc
# Method in brief: as §1
# [6] = target: Fuc(a1-2)[GalNAc(a1-3)]Gal(b1-4)GlcNAc(b1-3)Gal(b1-4)GlcNAc(b1-3)Gal(b1-4)GlcNAc
# Method in brief: as §1
# [7] = target: Fuc(a1-2)[GalNAc(a1-3)]Gal(b1-4)[Fuc(a1-3)]GlcNAc
# Method in brief: as §1
# [8] = target: Fuc(a1-2)[GalNAc(b1-3)]Gal
# Method in brief: as §1
# [9] = target: Fuc(a1-3)GlcNAc
# Method in brief: as §1
# [10] = target: Fuc(a1-3)[Gal(b1-4)]GlcNAc(b1-2)Man
# Method in brief: as §1
# [11] = target: Gal(a1-3)Gal(b1-3)GlcNAc
# Method in brief: as §1
# [12] = target: Gal(a1-3)Gal(b1-3)GlcNAc(b1-2)Man(a1-3)[Gal(a1-3)Gal(b1-3)GlcNAc(b1-2)Man(a1-6)]Man(b1-4)GlcNAc(b1-4)GlcNAc
# Method in brief: as §1
# [13] = target: Gal(a1-3)Gal(b1-4)GlcNAc(b1-3)GalNAc
# Method in brief: as §1
# [14] = target: Gal(a1-4)Gal(b1-4)GlcNAc(b1-2)Man(a1-3)[Gal(a1-4)Gal(b1-4)GlcNAc(b1-2)Man(a1-6)]Man(b1-4)GlcNAc(b1-4)GlcNAc
# Method in brief: as §1
# [15] = target: Gal(b1-2)Gal
# Method in brief: as §1
# [16] = target: Gal(b1-3)Gal(b1-4)GlcNAc
# Method in brief: as §1
# [17] = target: Gal(b1-3)GalNAc(a1-3)[Fuc(a1-2)]Gal(b1-4)GlcNAc
# Method in brief: as §1
# [18] = target: Gal(b1-3)GlcNAc(b1-2)Man(a1-3)[Gal(b1-3)GlcNAc(b1-2)Man(a1-6)]Man(b1-4)GlcNAc(b1-4)[Fuc(a1-6)]GlcNAc
# Method in brief: as §1
# [19] = target: Gal(b1-3)GlcNAc(b1-2)[Gal(b1-3)GlcNAc(b1-6)]Man(a1-6)[Gal(b1-3)GlcNAc(b1-2)Man(a1-3)]Man(b1-4)GlcNAc(b1-4)GlcNAc
# Method in brief: as §1
# [20] = target: Gal(b1-4)Gal
# Method in brief: as §1
# [21] = target: Gal(b1-4)GlcNAc
# Method in brief: as §1
# [22] = target: Gal(b1-4)GlcNAc(b1-2)[Gal(b1-4)GlcNAc(b1-4)]Man(a1-3)[Gal(b1-4)GlcNAc(b1-2)[Gal(b1-4)GlcNAc(b1-6)]Man(a1-6)]Man(b1-4)GlcNAc(b1-4)GlcNAc
# Method in brief: as §1
# [23] = target: Gal(b1-4)GlcNAc(b1-3)Gal(b1-4)GlcNAc(b1-3)Gal(b1-4)GlcNAc(b1-3)Gal(b1-4)GlcNAc(b1-2)[Gal(b1-4)GlcNAc(b1-3)Gal(b1-4)GlcNAc(b1-3)Gal(b1-4)GlcNAc(b1-3)Gal(b1-4)GlcNAc(b1-6)]Man(a1-6)[Gal(b1-4)GlcNAc(b1-3)Gal(b1-4)GlcNAc(b1-3)Gal(b1-4)GlcNAc(b1-3)Gal(b1-4)GlcNAc(b1-2)Man(a1-3)]Man(b1-4)GlcNAc(b1-4)[Fuc(a1-6)]GlcNAc
# Method in brief: as §1
# [24] = target: Gal(b1-4)GlcNAc(b1-3)Gal(b1-4)GlcNAc(b1-3)Gal(b1-4)GlcNAc(b1-3)Gal(b1-4)GlcNAc(b1-3)Gal(b1-4)GlcNAc(b1-2)Man(a1-3)[Gal(b1-4)GlcNAc(b1-3)Gal(b1-4)GlcNAc(b1-3)Gal(b1-4)GlcNAc(b1-3)Gal(b1-4)GlcNAc(b1-3)Gal(b1-4)GlcNAc(b1-2)Man(a1-6)]Man(b1-4)GlcNAc(b1-4)GlcNAc
# Method in brief: as §1
# [25] = target: Gal(b1-4)GlcNAc(b1-3)Gal(b1-4)[Fuc(a1-3)]GlcNAc(b1-3)Gal(b1-4)[Fuc(a1-3)]GlcNAc
# Method in brief: as §1
# [26] = target: Gal3S(b1-3)GlcNAc
# Method in brief: as §1
# [27] = target: Gal3S(b1-4)Glc6S
# Method in brief: as §1
# [28] = target: Gal3S(b1-4)[Fuc(a1-3)]Glc6S
# Method in brief: as §1
# [29] = target: Gal3S(b1-4)[Fuc(a1-3)]GlcNAc6S
# Method in brief: as §1
# [30] = target: Gal4S6S(b1-4)GlcNAc
# Method in brief: as §1
# [31] = target: Gal6S(b1-4)GlcNAc
# Method in brief: as §1
# [32] = target: GalNAc(b1-3)Gal(a1-4)Gal(b1-4)GlcNAc
# Method in brief: as §1
# [33] = target: GalNAc(b1-3)Gal(a1-6)Gal(b1-4)Glc
# Method in brief: as §1
# [34] = target: GalNAc(b1-4)GlcNAc
# Method in brief: as §1
# [35] = target: GlcNAc(a1-4)Gal(b1-4)GlcNAc
# Method in brief: as §1
# [36] = target: GlcNAc(a1-4)Gal(b1-4)GlcNAc(b1-3)Gal(b1-4)[Fuc(a1-3)]GlcNAc(b1-3)Gal(b1-4)[Fuc(a1-3)]GlcNAc
# Method in brief: as §1
# [37] = target: GlcNAc(b1-3)Gal(b1-4)GlcNAc(b1-2)Man(a1-3)[GlcNAc(b1-3)Gal(b1-4)GlcNAc(b1-2)Man(a1-6)]Man(b1-4)GlcNAc(b1-4)[Fuc(a1-6)]GlcNAc
# Method in brief: as §1
# [38] = target: Kdn(a2-3)Gal(b1-4)Glc
# Method in brief: as §1
# [39] = target: Neu5Ac(a2-3)Gal(b1-3)GlcNAc(b1-3)Gal(b1-4)GlcNAc
# Method in brief: as §1
# [40] = target: Neu5Ac(a2-3)Gal(b1-3)GlcNAc(b1-6)GalNAc
# Method in brief: as §1
# [41] = target: Neu5Ac(a2-3)Gal(b1-4)GlcNAc(b1-2)Man(a1-3)[Neu5Ac(a2-6)Gal(b1-4)GlcNAc(b1-2)Man(a1-6)]Man(b1-4)GlcNAc(b1-4)GlcNAc
# Method in brief: as §1
# [42] = target: Neu5Ac(a2-3)Gal(b1-4)GlcNAc(b1-2)[Neu5Ac(a2-3)Gal(b1-4)GlcNAc(b1-6)]Man(a1-6)[Neu5Ac(a2-3)Gal(b1-4)GlcNAc(b1-2)Man(a1-3)][GlcNAc(b1-4)]Man(b1-4)GlcNAc(b1-4)GlcNAc
# Method in brief: as §1
# [43] = target: Neu5Ac(a2-3)Gal(b1-4)GlcNAc(b1-3)Gal
# Method in brief: as §1
# [44] = target: Neu5Ac(a2-3)Gal(b1-4)GlcNAc(b1-3)Gal(b1-4)GlcNAc(b1-3)Gal(b1-4)GlcNAc(b1-2)Man(a1-3)[Neu5Ac(a2-3)Gal(b1-4)GlcNAc(b1-3)Gal(b1-4)GlcNAc(b1-3)Gal(b1-4)GlcNAc(b1-2)Man(a1-6)]GalNAc
# Method in brief: as §1
# [45] = target: Neu5Ac(a2-3)Gal(b1-4)GlcNAc(b1-3)[Neu5Ac(a2-3)Gal(b1-4)GlcNAc(b1-6)]GalNAc
# Method in brief: as §1
# [46] = target: Neu5Ac(a2-3)Gal(b1-4)GlcNAc(b1-6)[Gal(b1-3)]GalNAc
# Method in brief: as §1
# [47] = target: Neu5Ac(a2-6)Gal(b1-3)GlcNAc(b1-3)[Gal(b1-4)GlcNAc(b1-6)]Gal(b1-4)Glc
# Method in brief: as §1
# [48] = target: Neu5Ac(a2-6)Gal(b1-4)GlcNAc(b1-2)Man(a1-3)[Gal(b1-4)GlcNAc(b1-2)Man(a1-6)]Man(b1-4)GlcNAc(b1-4)GlcNAc
# Method in brief: as §1
# [49] = target: Neu5Ac(a2-6)Gal(b1-4)GlcNAc(b1-6)[Gal(b1-3)GlcNAc(b1-3)]Gal(b1-4)Glc
# Method in brief: as §1
# [50] = target: Neu5Ac(a2-6)GlcNAc(b1-4)GlcNAc(b1-4)GlcNAc
# Method in brief: as §1
binder,measurement,setting,value
FimA-N1 (Actinomyces oris) (protein) MHHHHHHSSGVDLGTENLYFQSNATETPNYGNIKTDATGSLVIHKHLTGGGKDIGTPTGTAQNADDKGPAVEGVVFTAYPITDINLKDPAGWDTISNLSRTGVPDSACANPAAPTLGAHQFGTPKVSPATTKEGLATITEMPVQAYLVCETTTPGDIVQKAKPFVVTIPHPNTAAGADGQWIYDVNVYPKNEAIDVDKTIQAQK,glycan array binding signal (z-score),[1],2.83
same,glycan array binding signal (z-score),[2],-0.245
same,glycan array binding signal (z-score),[3],-0.136
same,glycan array binding signal (z-score),[4],0.011
same,glycan array binding signal (z-score),[5],1.81
same,glycan array binding signal (z-score),[6],-0.23
same,glycan array binding signal (z-score),[7],0.129
same,glycan array binding signal (z-score),[8],1.69
same,glycan array binding signal (z-score),[9],-0.336
same,glycan array binding signal (z-score),[10],0.002
same,glycan array binding signal (z-score),[11],1.89
same,glycan array binding signal (z-score),[12],-0.21
same,glycan array binding signal (z-score),[13],-0.363
same,glycan array binding signal (z-score),[14],0.207
same,glycan array binding signal (z-score),[15],1.45
same,glycan array binding signal (z-score),[16],-0.145
same,glycan array binding signal (z-score),[17],-0.448
same,glycan array binding signal (z-score),[18],-0.504
same,glycan array binding signal (z-score),[19],3.13
same,glycan array binding signal (z-score),[20],-0.308
same,glycan array binding signal (z-score),[21],-0.171
same,glycan array binding signal (z-score),[22],-0.483
same,glycan array binding signal (z-score),[23],1.54
same,glycan array binding signal (z-score),[24],3.32
same,glycan array binding signal (z-score),[25],-0.434
same,glycan array binding signal (z-score),[26],-0.055
same,glycan array binding signal (z-score),[27],3.06
same,glycan array binding signal (z-score),[28],1.9
same,glycan array binding signal (z-score),[29],7.57
same,glycan array binding signal (z-score),[30],0.072
same,glycan array binding signal (z-score),[31],0.396
same,glycan array binding signal (z-score),[32],0.521
same,glycan array binding signal (z-score),[33],-0.352
same,glycan array binding signal (z-score),[34],-0.187
same,glycan array binding signal (z-score),[35],-0.509
same,glycan array binding signal (z-score),[36],0.476
same,glycan array binding signal (z-score),[37],-0.002
same,glycan array binding signal (z-score),[38],0.117
same,glycan array binding signal (z-score),[39],-0.463
same,glycan array binding signal (z-score),[40],0.079
same,glycan array binding signal (z-score),[41],-0.244
same,glycan array binding signal (z-score),[42],-0.572
same,glycan array binding signal (z-score),[43],-0.466
same,glycan array binding signal (z-score),[44],2.52
same,glycan array binding signal (z-score),[45],-0.03
same,glycan array binding signal (z-score),[46],-0.173
same,glycan array binding signal (z-score),[47],-0.454
same,glycan array binding signal (z-score),[48],6.46
same,glycan array binding signal (z-score),[49],-0.313
same,glycan array binding signal (z-score),[50],0.006
